Gli-Sufu block: antagonists of Gli-Sufu signaling; 340,000 tested, 0.74% active; inhibition, % at 5 µM; Sufu-KO-LIGHT fibroblasts, Gli luciferase reporter luminescence;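 active means inhibition above about 55%, limit read from the data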;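 further: 0% = DMSO-treated cells and 100% = wells with medium but no cells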
Mdm2 MdmX PPI: disrupts the human Mdm2-MdmX interaction; 330,000 tested, 3% active; inhibition, % at 8 µM; AID 485346; SaOS-2 split-luciferase Mdm2/MdmX complementation, luminescence; O15151+Q00987;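 active means inhibition of at least 50% at 8 µM in the primary screen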
CSC inhib: blocks cancer stem cells | cancer stem cell-like cells viability, luminescence | inhibition, % at 7.5 µM | 300,000 tested, 1.1% active; in the data active means inhibition above about 75%; tested in HMLE shEcad cells
Beta cell apopt: beta cell apoptosis inhibition; INS-1E cytokine-induced death, ATP luminescence, 48 h; percent of positive-control rescue, neutral wells zero; protection from apoptosis, % (test concentration not listed); 300,000 tested, 0.8% active;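 active means Every replicate reaches about 75%, or at least half do and their mean reaches it too, limit read from the data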;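 further: 0% = cytokine-treated negative control wells and 100% = positive control rescue; higher means more ATP so stronger rescue from cytokine killing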
PAX8 reporter: PAX8 transcriptional activity inhibition. RMG-I TPO-luciferase reporter, SteadyGlo, 24 h. inhibition, % at 12.6 µM. 360,000 tested, 1.2% active;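 active means mean replicate inhibition at least 60% with every replicate also reaching 60%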;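 further: luciferase light reporting Pax8 driven TPO promoter activity; plate controls were median of neutral control wells for no effect and mitoxantrone controls for full effect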
Shn3 3UTR inh: Schnurri-3 reporter inhibition in Clone20 osteoblasts; AID 588674; 360,000 tested, 0.52% active; inhibition, % at 12.5 µM; Clone20 osteoblast Shn3 3'UTR firefly luciferase, 24 h;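 active means mean inhibition of at least 75% with every replicate also reaching 75%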;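 further: 0% = median of neutral control wells and 100% = pilot-screen positive control compound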
Mdm2 MdmX conf: human Mdm2/MdmX binding inhibition, confirmed; shares compounds with Mdm2 MdmX PPI; 10,000 tested, 55% active; luminescent assay; inhibition, % at 8 µM; AID 489028; in the data active means inhibition above about 40%
FLuc counter: inhibits full-length luciferase, flagging false Mdm2/MdmX hits | SaOS-2 full-length luciferase counterscreen, luminescence | shares compounds with Mdm2 MdmX PPI | inhibition, % at 8 µM | 6,200 tested, 77% active;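 active means mean inhibition at 8 µM reaching about 37%, which flags the compound as non-specific, limit read from the data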;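 further: p53-null SaOS-2 cells with luciferase driven by a doxycycline-inducible promoter; compound on cells about two nights before reading with doxycycline added after day one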
An asterisk follows results filed as active. Rows were chosen to be rich in hits. Some 4% of all compounds tested hit in one or more screens of this group.

CCOc1ccc(OCCC(=O)OCC(=O)Nc2cc(OCC)c(N3CCOCC3)cc2OCC)cc1 was read as Gli-Sufu block 4, Mdm2 MdmX PPI 50*, Beta cell apopt -38, Shn3 3UTR inh 9, Mdm2 MdmX conf 44* and FLuc counter 54*.
For O=C(c1cccc(S(=O)(=O)N2CCc3ccccc32)c1)N1CCN(c2ccccn2)CC1 the results were Gli-Sufu block 20, Mdm2 MdmX PPI 85*, CSC inhib -14, Beta cell apopt 8, PAX8 reporter 42, Shn3 3UTR inh 5, Mdm2 MdmX conf 84* and FLuc counter 39*.
CCCNC(=O)Nc1ccc2c(c1)C(=O)N(C)C[C@H](OC)[C@@H](C)CN(C(=O)C1CCC1)[C@@H](C)CO2 was read as PAX8 reporter 8.
`Nc1nnc(CC(=O)N/N=C/c2ccc(-c3ccc(Cl)cc3Cl)o2)s1` gave Gli-Sufu block 3, Mdm2 MdmX PPI 68*, CSC inhib 2, Beta cell apopt 0, PAX8 reporter -6, Shn3 3UTR inh -2, Mdm2 MdmX conf 34 and FLuc counter 83*.
For COc1ccc(NC(=O)Nc2ccc3c(c2)[C@@H]2C[C@H](CC(=O)NC4CCCCC4)O[C@H](CO)[C@@H]2O3)cc1 the results were PAX8 reporter 0.
`O=C(Nc1ccc(N2CCN(C(=O)c3cccs3)CC2)cc1)c1cccc(F)c1` gave Gli-Sufu block 18, Mdm2 MdmX PPI 15, CSC inhib 32, Beta cell apopt 3, PAX8 reporter 28 and Shn3 3UTR inh 19.
O=C(NNc1cc(Cl)cc(Cl)c1)c1cccs1 was read as Gli-Sufu block 8, Mdm2 MdmX PPI 19, CSC inhib 28, Beta cell apopt 0 and PAX8 reporter -1.
Screening CCOC(=O)CCS(=O)(=O)c1nc(-c2ccccc2)cc(C(F)(F)F)n1 returned Gli-Sufu block -12, Mdm2 MdmX PPI 100*, CSC inhib 100*, Beta cell apopt 31, Shn3 3UTR inh 98*, Mdm2 MdmX conf 100* and FLuc counter 51*.
Screening O=Cc1cc2ccccc2nc1SCc1ccc(Cl)cc1 returned Gli-Sufu block -28, Mdm2 MdmX PPI 81*, CSC inhib 88*, Beta cell apopt 25, Shn3 3UTR inh 6, Mdm2 MdmX conf 59* and FLuc counter 84*.
Cc1ccc(/C=N/NC(=O)c2ccc3ccccc3c2)s1 was read as Gli-Sufu block -16, Mdm2 MdmX PPI 56*, CSC inhib 50, Beta cell apopt 7, PAX8 reporter -18, Shn3 3UTR inh 8, Mdm2 MdmX conf 68* and FLuc counter 73*.
For COc1ccc2nc(N/C(N)=N/C(=S)Nc3ccccc3)nc(C)c2c1 the results were Gli-Sufu block -1, Mdm2 MdmX PPI 26, Beta cell apopt -3, PAX8 reporter -62 and Shn3 3UTR inh 0.
Screening Cc1ccccc1NC(=S)NCc1ccc2c(c1)cc(C)n2C returned Gli-Sufu block -7, Mdm2 MdmX PPI 68*, CSC inhib -1, Beta cell apopt 6, PAX8 reporter -20, Shn3 3UTR inh 2, Mdm2 MdmX conf 48* and FLuc counter 62*.
Screening COc1ccc(-c2csc(Nc3ccc(C)cn3)n2)cc1 returned Gli-Sufu block -53, Mdm2 MdmX PPI -124, CSC inhib 7, Beta cell apopt 5, PAX8 reporter -136 and Shn3 3UTR inh -94.
For Cn1nc(C(=O)Nc2cccc(S(=O)(=O)N3CCCCC3)c2)c2ccccc2c1=O the results were Gli-Sufu block 44, Mdm2 MdmX PPI 63*, PAX8 reporter -24, Shn3 3UTR inh 31, Mdm2 MdmX conf 53* and FLuc counter 83*.
For Cc1noc(C)c1NC(=O)N(C)C[C@@H]1OCCCC[C@H](C)Oc2ccc(NC(=O)Nc3ccc(C(F)(F)F)cc3)cc2C(=O)N([C@@H](C)CO)C[C@@H]1C the results were PAX8 reporter 16.
`Cc1ccc2nc(-c3ccccc3)cn2c1` gave Gli-Sufu block 18, Mdm2 MdmX PPI 67*, CSC inhib -18, Beta cell apopt 32, Shn3 3UTR inh 84, Mdm2 MdmX conf 58* and FLuc counter 32.
For Oc1cc(-c2ccc(N3CCCCC3)nc2)cc2cccnc12 the results were Gli-Sufu block 21, Mdm2 MdmX PPI 98*, Beta cell apopt 96*, Shn3 3UTR inh inconclusive, Mdm2 MdmX conf 97* and FLuc counter 50*.
Screening COc1ccc(-c2oc3ccc(N4CCOCC4)cc3c2C#CC2(O)CCCCC2)cc1 returned Gli-Sufu block 2, Mdm2 MdmX PPI 73*, CSC inhib 14, PAX8 reporter -2, Shn3 3UTR inh -42, Mdm2 MdmX conf 59* and FLuc counter 54*.
CCOc1ccc(C(=O)OCCN(CC)CC)cc1 was read as Gli-Sufu block 4, Mdm2 MdmX PPI -11, CSC inhib 1, Beta cell apopt -15 and Shn3 3UTR inh -20.
For COC(=O)C[C@@H]1C[C@@H]2c3cc(NC(=O)Cc4ccncc4)ccc3O[C@@H]2[C@H](CO)O1 the results were PAX8 reporter -9.
Screening CC(C)NC(=O)N(C)C[C@@H]1Oc2ccc(NC(=O)CCCCCC(=O)Nc3ccccc3N)cc2CC(=O)N([C@@H](C)CO)C[C@H]1C returned PAX8 reporter -6.
Screening COc1ccccc1NS(=O)(=O)c1ccc(Cl)c(NC(=S)NC(=O)C2CCCC2)c1 returned Gli-Sufu block 3, Mdm2 MdmX PPI 32, CSC inhib 31, Beta cell apopt -1, PAX8 reporter 25 and Shn3 3UTR inh 24.
`COC(=O)[C@@]12CCCCN1[C@H](c1ccc(-c3ccc(F)cc3)cc1)[C@H]1C(=O)N(C)C(=O)[C@H]12` gave Gli-Sufu block -4, Mdm2 MdmX PPI 64*, Beta cell apopt -6, PAX8 reporter -10, Shn3 3UTR inh -1, Mdm2 MdmX conf 46* and FLuc counter 48*.
Screening c1ccc(CNc2nc(N3CCN(Cc4ccccc4)CC3)nc3ccccc23)cc1 returned Gli-Sufu block 12, Mdm2 MdmX PPI 81*, CSC inhib 98*, Beta cell apopt 23, PAX8 reporter 55, Shn3 3UTR inh 43 and Mdm2 MdmX conf 25.
Cc1cccc(C(=O)N[C@H](C(=O)Nc2nc3ccccc3[nH]2)C(C)C)c1 was read as Gli-Sufu block 38, Mdm2 MdmX PPI 73*, CSC inhib 69, Beta cell apopt 26, PAX8 reporter 59, Shn3 3UTR inh 28, Mdm2 MdmX conf 68* and FLuc counter 100*.
COc1ccc(C(=O)Nc2nc3ccccc3[nH]2)cc1 was read as Gli-Sufu block -83, Mdm2 MdmX PPI 56*, CSC inhib 18, PAX8 reporter inconclusive, Shn3 3UTR inh 17, Mdm2 MdmX conf 38 and FLuc counter 83*.
For COc1cccc(NC(=O)N(C)C[C@@H]2OCc3cnnn3CCCC(=O)N([C@H](C)CO)C[C@H]2C)c1 the results were PAX8 reporter 3.

High-throughput results deposited in PubChem BioAssay by several laboratories.
